# Measured values published in PubChem BioAssay AID1851 (National Center for Advancing Translational Sciences (NCATS), 2009).
# The campaign covered roughly 16,000 compounds. About 4,000 (25%) were called active. About 26% were inconclusive and are not listed. These entries were drawn from the full list. A number with no mark means an inactive call. The call rests on the fitted dose curve; in most records, active means well fitted curve in the direction sought with a large enough effect; inconclusive means small, poorly fitted or top-dose-only effect, or effect the other way; inactive means no such curve, though single readings can be large or run the other way.
# Target: Cytochrome P450 2C9 (Homo sapiens) (UniProt P11712)
# Test: Cytochrome panel assay with activity outcomes
# Settings: recombinant CYP, pro-luciferin dealkylation, luminescence, p450-cyp2c9; series mostly up to 57.1 µM; activity, negative = inhibition: at the top concentration
# On the % scale 0 is the no-effect control and ±100 the full control effect.
# Cytochrome P450 2C9 (Homo sapiens), sequence (P11712 whole entry, looked up): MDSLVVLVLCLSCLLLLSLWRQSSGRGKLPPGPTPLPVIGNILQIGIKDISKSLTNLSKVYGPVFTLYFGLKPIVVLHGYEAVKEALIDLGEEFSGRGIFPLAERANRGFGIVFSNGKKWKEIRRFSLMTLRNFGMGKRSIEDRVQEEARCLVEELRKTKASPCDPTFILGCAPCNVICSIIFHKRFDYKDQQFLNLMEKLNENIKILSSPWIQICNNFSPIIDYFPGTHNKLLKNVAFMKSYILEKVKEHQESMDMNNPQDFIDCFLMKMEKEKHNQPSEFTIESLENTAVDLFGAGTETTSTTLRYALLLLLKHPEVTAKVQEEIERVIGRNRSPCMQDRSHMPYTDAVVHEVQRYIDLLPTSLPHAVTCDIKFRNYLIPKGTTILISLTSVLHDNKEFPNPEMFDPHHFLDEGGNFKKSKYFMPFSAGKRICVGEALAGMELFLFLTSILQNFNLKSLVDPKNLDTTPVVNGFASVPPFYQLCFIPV
SMILES,"activity, negative = inhibition",AC50
Brc1c(NC2=NCCN2)ccc2nccnc12,-26.3%,–
CN1CCN(c2ccc3ccccc3n2)CC1,inactive,–
CC(C)c1ccc2c(c1)c(SC(C)(C)C)c(CC(C)(C)C(=O)O)n2Cc1ccc(Cl)cc1,–,6.31 µM (active)
CCC(COC(=O)NC)NC(=O)Oc1ccccc1 (centres undefined),21.5%,–
O=C(Oc1ccccc1)N1CCC2(CCN(Cc3nccs3)CC2)CC1,19.4%,–
CCC(=Nc1cc(OC)ccc1OC)c1c(O)[nH]c(=O)[nH]c1=O,inactive,–
COc1cc2c(cc1OC)[C@@]13CCN4CC5=CCO[C@H](CC(=O)O)[C@@H]([C@H]1N2)[C@H]5C[C@H]43,-2.18% [at 11.4 µM],–
O=C1Nc2ccc(I)cc2/C1=C/c1cc(Br)c(O)c(Br)c1,–,12.6 µM (active)
CCN1C[C@]2(C)CC[C@@H](O)[C@]34[C@@H]5CC6[C@@H](OC)C[C@@](O)([C@H]5[C@@H]6O)[C@@H](C[C@@H]23)[C@H]14,8.37%,–
O=[As](O)(O)c1ccc2nc3cc([As](=O)(O)O)ccc3nc2c1,1.65% [at 11.4 µM],–
C[N+]1(C)CCc2cc3c(cc2[C@@H]1[C@@H]1OC(=O)c2c1ccc1c2OCO1)OCO3,17.7%,–
CCCN(CCC)C(=O)Cc1c(-c2ccc(Cl)cc2)nc2c(Cl)cc(Cl)cn12,8.63%,–
CC[C@H](CO)NC(=O)[C@@H]1C=C2c3cccc4c3c(cn4C)C[C@@H]2N(C)C1,-11.5%,–
C(=C/c1ccccc1)/CN1CCN(CCOC(c2ccccc2)c2ccccc2)CC1,–,5.01 µM (active)
c1ccc2c([C@@H]3CCN(CCN4CCOCC4)C3)c[nH]c2c1,-7.99% [at 11.4 µM],–
Cc1ccccc1-c1cncnc1NCCc1cnc[nH]1,–,1 µM (active)
CC[N+](CC)(CC)CCOc1cccc(OCC[N+](CC)(CC)CC)c1OCC[N+](CC)(CC)CC,inactive,–
Cc1ccccc1-n1c(O)c(C=Nc2ccc(N(C)C)cc2)c(=O)[nH]c1=O,-24.5%,–
O=C(O)Cc1cnc[nH]1,-5.96%,–
COCCCN1CCN(c2nnc3n2-c2sc(Br)cc2C(c2ccccc2Cl)=NC3)CC1,–,12.6 µM (active)
Oc1ccc2c3c1O[C@H]1c4[nH]c5c(c4C[C@@]4(O)[C@@H](C2)N(CC2CC2)CC[C@]314)C[C@]1(O)[C@H]2Cc3ccc(O)c4c3[C@@]1(CCN2CC1CC1)[C@@H]5O4,-4.82%,–
CN1[C@@H](C[C@@H](O)c2ccccc2)CCC[C@@H]1C[C@H](O)c1ccccc1,-7.42% [at 25.6 µM],–

SMILES,"activity, negative = inhibition",AC50
CN(C(=O)Cc1ccccc1)[C@H](CN1CCCC1)c1ccccc1,-8.81%,–
CC1(C)[C@@H]2CC[C@]1(C)CN(CCC[N+](C)(C)C)C2,1.62% [at 11.4 µM],–
CC(C)[C@@H]1CN[C@H](C(=O)O)[C@@H]1CC(=O)O,-12.5%,–
NC(N)=NN=Cc1c(Cl)cccc1Cl,2.99%,–
CC1=NN(c2ccc(S(=O)(=O)O)cc2C)C(=[OH+])[C@H]1N=Nc1cc(S(=O)(=O)O)ccc1C(=O)O.O.[Cr],-5.47% [at 11.4 µM],–
C=C(C)[C@H]1CC[C@]2(CO)CC[C@]3(C)[C@@H](CC[C@H]4[C@@]5(C)CC[C@@H](O)C(C)(C)[C@@H]5CC[C@@]43C)[C@H]12,-0.565% [at 25.6 µM],–
COCCCn1c(N)c(C(=O)Nc2sc3c(c2C(=O)OC)CCCC3)c2nc3ccccc3nc21,–,2.24 µM (active)
NCCP(=O)(O)O,4.14% [at 11.4 µM],–
CC(C)(C)NC[C@H](O)c1ccccc1Cl,11.1%,–
COc1cc(CCN)ccc1O,9.44%,–
NCCc1c[nH]c2ccccc12,15.6%,–
N[C@H](CCCP(=O)(O)O)C(=O)O,-3.94%,–
CC(C)c1ccc(C(c2c(O)c3ccccc3oc2=O)c2c(O)c3ccccc3oc2=O)cc1,–,3.16 µM (active)
C[C@@H]1[C@@H](C)N1C[C@H](O)Cn1ccnc1[N+](=O)[O-] (some centres undefined),21.8% [at 11.4 µM],–
C[Se]C[C@@H](N)C(=O)O,10.4%,–
COc1cc2c3cc1Oc1cc(ccc1O)C[C@@H]1c4c(cc(OC)c(O)c4Oc4cccc(c4)C[C@H]3N(C)CC2)CC[N+]1(C)C,-0.825% [at 25.6 µM],–
COc1cc([C@H]2c3cc4c(cc3[C@@H](O)[C@@H]3COC(=O)[C@H]23)OCO4)cc(OC)c1OC,–,1.26 µM (active)
CCN(CC)CCO[C@H]1CC[C@@]2(C)C(=CC[C@@H]3[C@H]2CC[C@]2(C)C(=O)CC[C@H]32)C1,-1.59%,–
NCC[C@H](O)C(=O)N[C@H]1C[C@@H](N)[C@@H](O[C@H]2O[C@@H](CN)[C@@H](O)[C@@H](O)[C@@H]2N)[C@@H](O[C@H]2O[C@@H](CO)[C@@H](O)[C@@H]2O)[C@@H]1O,-2.49% [at 25.6 µM],–
CC(C)CC(=O)C[C@H](O)C(Cl)(Cl)Cl,-21.3% [at 11.4 µM],–
COc1ccccc1CN1CCCC2(CCN(C(=O)Oc3ccccc3)CC2)C1,2.58%,–
C=C(C)[C@H]1CC[C@]2(C(=O)O)CC[C@]3(C)[C@@H](CC[C@H]4[C@@]5(C)CC[C@@H](O)C(C)(C)[C@@H]5CC[C@@]43C)[C@H]12,-9.3% [at 25.6 µM],–
